Compounds without any hit were thinned out: in the full panel of roughly 83,000, 20% have a hit.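 Negative percent growth values reflect cell death: -40 means 40% of the cells present at the start died, and -100 means all died.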 A number with no mark means an inactive call. The source made the active and inactive calls. The calls were made as follows: active = growth percent below 10; inactive = the rest.
Experiments:
Test in all cases: NCI-60 one-dose screen, 48 h (100 = growth as untreated, 0 = no growth, -100 = all killed)
Settings in all cases: 10 µM unless noted
HCT-15 colon = test system: HCT-15 colon
SNB-75 CNS = test system: SNB-75 CNS
U251 CNS = test system: U251 CNS
PC-3 prostate = test system: PC-3 prostate
UACC-62 melanoma = test system: UACC-62 melanoma
LOX IMVI melanoma = test system: LOX IMVI melanoma
SK-MEL-28 melanoma = test system: SK-MEL-28 melanoma
SNB-19 CNS = test system: SNB-19 CNS
SK-MEL-5 melanoma = test system: SK-MEL-5 melanoma

| Compound | growth (HCT-15 colon) | growth (SNB-75 CNS) | growth (U251 CNS) | growth (PC-3 prostate) | growth (UACC-62 melanoma) | growth (LOX IMVI melanoma) | growth (SK-MEL-28 melanoma) | growth (SNB-19 CNS) | growth (SK-MEL-5 melanoma) |
| --- | --- | --- | --- | --- | --- | --- | --- | --- | --- |
| COc1ccc(/C=C2\COc3ccc(O)cc3C2=O)c(OC)c1 | 34.4% | 47.5% | 50.3% | 57.2% | 50% | 45.4% | 64% |  |  |
| CCN(CC)CC(O)CNc1c2ccc(Cl)cc2nc2ccc(OC)cc12 (stereo not drawn) | -6.56% (active) | 58.4% | -28.3% (active) |  | 64.8% | -64.2% (active) | -96.6% (active) | 57.3% | -92.5% (active) |
| O=C1CSC(c2ccccc2O)N1c1nnc(Cn2cnnc2)o1 (stereo not drawn) | 66.2% | 66.8% | 79.7% | 79.4% | 90.8% | 78.5% | 102% | 90.4% | 95.1% |
| CCC(O)(C(c1ccccc1)c1ccccn1)C(c1ccccc1)c1ccccn1 (stereo not drawn) | 103% | 99.4% | 107% | 97.4% | 113% | 98% | 107% | 108% | 106% |
| Cc1c2c(cn1Cc1ccccc1)CCc1cn[nH]c1-2 | 99.3% | 92.2% | 89.3% | 74.9% | 76.8% | 90.8% | 105% | 86.9% | 89% |
| CC(=O)c1cc2c(o1)C(=O)c1ccccc1C2=O | -77% (active) | -98.5% (active) | -81.2% (active) | -10.4% (active) | -82.7% (active) | -59.3% (active) | -70.8% (active) | -90.8% (active) | -96.3% (active) |
| O=c1oc2ccc(Cl)cc2cc1-c1cs/c(=N/N=C\c2ccc(Cl)cc2)n1/N=C/c1ccc(Cl)cc1 | 105% | 123% | 102% |  | 93.8% | 110% | 110% | 98.4% | 104% |
| C#C[C@]1(O)CC[C@H]2[C@@H]3CC=C4c5sc(N=C(N)N)nc5CC[C@]4(C)[C@H]3CC[C@@]21C | -60.8% (active) | -60.5% (active) | -14.9% (active) | 0.258% (active) | -51.7% (active) | -64.4% (active) | -68.8% (active) | 18.9% | -94.9% (active) |

From PubChem BioAssay (NCI)
